Nrf2 block: Nrf2 qHTS screen for inhibitors; A549 ARE-Fluc reporter, luciferase luminescence, 18-24 h; Potency, µM (series often up to 46 µM), for inactives: at the highest dose activity change, negative = inhibition, actives largely listed as inhibitors; 360,000 compounds, 2.1% hits; also: potency is read from the fitted curve at half-maximal effect; % is scaled to controls: 0 for no effect and ±100 for the full control effect; nearly all actives have a fitted effect of over 60% in size
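Nrf2 function is reported as luminescence of an ARE-controlled luciferase in A549 cells. Compounds were tested at several concentrations, and a CellTiter-Fluor read on the same wells flagged cytotoxicity.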
miR-21 act: qHTS Assay for Modulators of miRNAs and/orActivators of miR-21. AID 2288, 2010. Potency, µM (highest dose often 38.3 µM), inactives show top-dose activity change, positive = activation, hits mostly activators. 340,000 tested, under 10 active. HeLa miR-21 FLuc reporter, luciferase, 48 h;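 also: % of control where 0% means no effect; miR-21 action dims this reporter so a rising signal means less miR-21 action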
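Luminescence from a firefly luciferase reporter carrying a miR-21 binding site downstream, stably expressed under a CMV promoter in HeLa cells that make miR-21 endogenously, reports miRNA modulation after 48 h compound exposure up to approximately 40uM final.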
IL2 activator: qHTS of IL-2 Activators. IL-2 activation reporter assay, cell-based qHTS; stimulated with anti-CD3/CD4/CD28 beads; in transgenic mouse T cells. activation, % (series mostly up to about 46 µM). 360,000 compounds, 0.065% hits; in the data active = activation above about 50%; inconclusive = mostly about 30% to 49%; also: 0% is about no effect
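Quantitative HTS in unstimulated transgenic mouse T cells, with memory T cells as non-tolerant control and PMA/ionomycin as tolerance-bypass control. Compound pretreatment lasted 60 minutes before 18 h bead stimulation; EGFP/DsRed fluorescence read.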
ClpP mod: qHTS Assay for Activators of ClpP; Potency, µM (highest dose often 57.5 µM), for inactives: at the top dose activity change, negative = active; AID 651965, 2013; purified B. subtilis ClpP, FRET peptide cleavage, 20 min; 340,000 compounds, 1.9% hits; active = well fitted falling curve with a large enough effect; inconclusive = small, poorly fitted or top-dose-only effect; inactive = no such curve, though single readings can be large or run the other way; also: potency is read from the fitted curve at half-maximal effect; the source files actives as falling curves though it sought activators and does not explain the sign; nearly all actives have a fitted effect of over 65% in size
Target sequence (P80244 whole entry, looked up): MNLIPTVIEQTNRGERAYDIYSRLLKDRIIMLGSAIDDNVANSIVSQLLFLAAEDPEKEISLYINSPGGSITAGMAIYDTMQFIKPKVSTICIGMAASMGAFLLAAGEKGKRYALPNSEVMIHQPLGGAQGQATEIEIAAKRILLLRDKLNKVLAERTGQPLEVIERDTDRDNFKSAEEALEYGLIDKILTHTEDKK
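Buffer: 100 mM Tris/HCl pH8, 100 mM KCl, 0.05% low protease BSA, 2.5% glycerol, 0.01% Tween-20. ClpP 10 microg/mL final; 20 min RT; delta FRET normalized to ADEP and DMSO controls.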
Nrf2 ARE act: qHTS of Nrf2 Activators. Potency, µM (top dose mostly 46.1 µM), without a hit: top-dose activation, most hits filed as activators. 410,000 compounds, 0.31% hits. AREc32 ARE-luciferase reporter (MCF7-derived line), luminescence, 24 h. AID 624171, 2012; also: potency is read from the fitted curve at half-maximal effect; % of control where 0% means no effect; nearly all actives have a fitted effect of over 65% in size
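Luciferase luminescence (Steady-Glo, 30 min at room temperature) served as the read-out of ARE activation in AREc32 cells treated with compounds for 24 hr at 37 deg C.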
A549 viability: Nrf2 qHTS screen for inhibitors: counterscreen for cytotoxicity; A549 ARE-Fluc cells, CellTiter-Fluor viability, 18-24 h; Potency, µM (top dose mostly 46 µM), for the others: at the highest dose activity change, negative = cytotoxicity, hits mostly inhibitors; 390,000 compounds, 0.16% hits; AID 504648, 2011; also: potency is read from the fitted curve at half-maximal effect; % is scaled to controls: 0 for no effect and ±100 for the full control effect
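A549 ARE-Fluc cells in 5% FBS OPTI-MEM, 5000 cells/well, rested 2 h then exposed to compounds in concentration-response for 18-24 h at 37 °C. Viability by CellTiter-Fluor fluorescence (Ex 405/Em 525) after 30 min; luciferase luminescence (BugLite, 15 min, RT) read afterwards.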
* marks the source's active call; other numbers are inactive results; ? = inconclusive; nt = no result given; [ ] = another dose, or the depositor's remark. This is a sample that favours compounds with a hit; in the whole collection about 3.7% have one here. Unless noted, calls follow the shape of the dose curve; as a rule, active = well fitted curve in the direction sought with a large enough effect; inconclusive = small, poorly fitted or top-dose-only effect, or another doubt; inactive = no such curve, though single readings can be large; an effect the other way counts as inactive or inconclusive.

SMILES | Nrf2 block | miR-21 act | IL2 activator | ClpP mod | Nrf2 ARE act | A549 viability
O=C(O)Cc1coc2cc3c(cc12)CCC3 | -1% | -1% | -1 | 25µM* | 0% | 9%
COc1ccc(CNc2nc3c(-c4cccc(C)c4)nnn3c3ccccc23)cc1 | 12% | 2% | nt | ? | 0% | -1%
CCc1nc2ccc(C(=O)NCCc3ccc(OC)cc3OC)cc2nc1CC | nt | 8% | nt | 32µM* | 0% | 1%
CC(C)NC(=O)C1CCN(C(=O)c2cc3sccc3n2Cc2ccc(F)cc2)CC1 | 15µM* | 13% | -2 | 2% | 0% | ?
O=C1C2C(c3ccccc3)CC=CC2C(c2ccc(C(F)(F)F)cc2)N1Cc1ccccc1 (stereo unspecified) | ? | nt | nt | nt | nt | -9%
CCC(Sc1nncn1C)C(=O)Nc1nnc(-c2ccccc2Cl)s1 (stereo unspecified) | 5% | -43% | -3 | -6% | 21% | 2%
O=C(CCn1c(=O)c2ccccc2n(Cc2cccc([N+](=O)[O-])c2)c1=O)N1CCc2ccccc2C1 | 2% | -5% | -1 | 25µM* | 2% | 2%
O=C(Nc1ccc(N2CCN(C(=O)c3ccccc3)CC2)cc1)c1ccc2c(c1)OCCO2 | ? | -18% | -5 | 1% | 0% | -16%
CN1C(=O)/C(=C/c2ccc(OC(=O)c3ccco3)cc2)SC1=S | 1% | -5% | 56* | nt | 3% | -2%
Cc1cccc(-c2cc(C(=O)Nc3cccnc3)c3ccccc3n2)c1 | 4% | 11% | -1 | 1% | 7% | -7%
Cc1ccc(N(Cc2cc3ccccc3[nH]c2=O)C(=O)c2cccc(Cl)c2)cc1 | -3% | 5% | nt | -29% | 4% | 2%
CC(C)Oc1ccc(C(=O)N/N=C/c2ccc(-c3ccc(S(=O)(=O)Nc4ncccn4)cc3)o2)cc1 | 6% | -15% | 4 | 14µM* | 0% | -5%
CCOc1ccc2[nH]c(=O)c(CN(CCO)C(=O)c3ccc(Br)cc3)cc2c1 | -26% | -1% | 1 | 32µM* | 2% | -1%
COC(=O)c1c(NC(=O)/C=C/C(=O)O)sc(Cc2ccccc2)c1C | -21% | 11% | 1 | -1% | 22µM* | -12%
COc1ccc(N2CC(NC(=O)C3CC3)CC2=O)cc1 (stereo unspecified) | nt | -3% | nt | 0% | 1% | 1%
Cc1ccc(CSc2nc3c(c(=O)[nH]2)C(c2cccc(F)c2F)CC(=O)N3)cc1 (stereo unspecified) | -12% | 1% | nt | 0% | -1% | 0%
CCN(CC)c1ccc2c(C)c(CN3CCOCC3)c(=O)oc2c1 | 5% | -11% | -1 | 28µM* | -1% | ?
CC(=O)Nc1ccc(S(=O)(=O)NCCSCc2ccccc2Cl)cc1 | 10µM* | 13% | -4 | -4% | 0% | -1%
Cc1nc2sc(C)c(C)c2c(=O)[nH]1 | -17% | -8% | -1 | -1% | 0% | -3%
O=C(O)Cn1cnc2c(OCc3ccccc3)ncnc21 | -2% | nt | 0 | -1% | -1% | 2%
Nc1ncnc2c1nc(Sc1ccc(Cl)cc1)n2[C@H]1OC2COP(=O)(O)O[C@H]2[C@@H]1O (stereo partly specified) | nt | nt | nt | 0% | nt | nt
Cc1nc2c(C(=O)NCCC(C)C)c[nH]n2c(=O)c1Cl | 11% | 0% | 1 | 32µM* | 0% | 5%
Cc1ccc(OCC(=O)Nc2ccc(N3CCN(C(=O)c4ccco4)CC3)cc2)cc1 | 21µM* | 1% | -1 | 0% | 0% | 1%
Cc1cccc(Sc2ccc([N+](=O)[O-])cc2[N+](=O)[O-])n1 | 4% | ? | -2 | nt | ? | -13%
CCOC(=O)N1CCC(NS(=O)(=O)c2ccc(NC(C)=O)c(Cl)c2)CC1 | 12µM* | 13% | 1 | nt | -1% | 1%
SMILES | Nrf2 block | miR-21 act | IL2 activator | ClpP mod | Nrf2 ARE act | A549 viability
CC(C)(CO)NC(=O)C12CC3CC(CC(Br)(C3)C1)C2 | 1% | -1% | 2 | 20µM* | 0% | -1%
CCOc1cc(S(=O)(=O)N2CCC(Cc3ccccc3)CC2)c(OCC)cc1-n1cnnn1 | -13% | 13% | -3 | 14µM* | 0% | 4%
CCC(=O)NC(c1ccco1)c1cc(Cl)c2c(c1O)NCCC2 (stereo unspecified) | -6% | nt | nt | nt | nt | -3%
O=C(Nc1ccc(F)cc1F)c1csc(-c2cccs2)n1 | ? | -56% | 1 | -29% | 10µM* | -1%
COC(=O)c1ccc(-n2c(C)cc(-c3csc(NC(=O)c4ccc(S(=O)(=O)N(C)C)cc4)n3)c2C)cc1 | 13% | 2% | 0 | 1% | 3% | -13%
CCc1ccc(NC(=O)CSc2nc3n[nH]c(C)c3c(=N)n2-c2ccc(C)cc2)cc1 | nt | 11% | nt | ? | 4% | -14%
CC(=O)c1cccc(NC(=O)Nc2ccc3c(c2)N(C)C(=O)CS3)c1 | 13µM* | 24% | 2 | -1% | 0% | -1%
Cc1ccc(Cl)cc1NC(=O)N1CCc2cc(S(=O)(=O)N3CCC(C)CC3)ccc21 | 2% | -5% | nt | 5% | 0% | 2%
Cc1cccc(C2Nc3ccccc3C(=O)N2c2ccc(F)cc2)n1 (stereo unspecified) | 16% | -26% | 0 | 32µM* | 0% | 2%
CC(Nc1ncnc2ccccc12)c1ccccc1 (stereo unspecified) | ? | 17% | 0 | nt | 2% | -8%
CCc1ccccc1Oc1nc(NCCOC)nc2cc(-c3ccccc3)sc12 | nt | nt | 0 | 22µM* | 0%[9.22 µM] | nt
CC(=O)c1c(C)[nH]c(C(=O)OCC(=O)Nc2cccnc2Cl)c1C | 26µM* | nt | -1 | nt | 3% | 4%
Cc1cc(=O)n2cc(-c3ccccc3)nc2[nH]1 | 6% | -23% | -2 | 0% | 0% | 7%
Cc1ccc(-c2cc(C(=O)Nc3cc(C)on3)c3ccccc3n2)cc1 | 0% | 2% | -3 | 35µM* | 2% | 19%
O=C(Nc1ccc2oc(-c3cccnc3)nc2c1)c1ccc(-c2ccccc2OC(F)(F)F)o1 | 0.65µM* | 12% | nt | -7% | 5% | -2%
CC(C)c1ccc(CN(Cc2ccco2)c2cnc(S(C)(=O)=O)nc2C(=O)Nc2ccc(F)cc2)cc1 | 3% | 15% | nt | -5% | -1% | 4%
Cc1nc(-c2cccc(S(=O)(=O)N3CCC(C(=O)NCc4ccccc4)CC3)c2)no1 | nt | 13% | nt | -1% | 0% | 0%
O=C(CCl)N(c1ccccc1)c1c[nH]c2ccccc12 | -13% | ? | -6 | -2% | ? | -2%

Source: PubChem (National Center for Advancing Translational Sciences (NCATS))
